Measured values taken from PubChem BioAssay (NCATS).
Records with an inconclusive call do not appear. Calls of active or inactive are those of the source. Unless noted, the call rests on the fitted dose curve; in most records, active means well fitted curve in the direction sought with a large enough effect; inconclusive means small, poorly fitted or top-dose-only effect, or another doubt; inactive means no such curve, though single readings can be large; an effect the other way counts as inactive or inconclusive.

Legend:
[1] = qHTS assay to identify small molecule inhibitors of chordoma cells - UCH-2 (AID 1259356); further: series mostly up to about 46 µM
[2] = P-glycoprotein substrates identified in KB-8-5-11 adenocarcinoma cell line, qHTS therapeutic library screen (AID 1346987); further: nearly all actives have a fitted effect of over 65% in size; further: potency means the concentration at half of the fitted maximal effect
Outline: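 KB-8-5-11: colchicine-selected sub-line of KB-3-1 over-expressing P-gp; assay medium lacked colchicine. 72 h drug exposure at 37 degree C, CellTiter-Glo.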

[3] = Natriuretic polypeptide receptor (hNpr1) antagonism - Pilot counterscreen GloSensor control cell line (AID 1347045; calls by dose curve; further: series mostly up to about 38 µM)
Outline: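 HEK293 cells carrying the GloSensor cGMP sensor (GIP/pGS-40F) were loaded with 2% GloSensor reagent for 2 h, exposed to compounds for 30 min, and then stimulated with 50 uM sodium nitroprusside for 20 min at room temperature.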

[4] = target: Atrial natriuretic peptide receptor 1 (Homo sapiens) (UniProt P16066); experiment: Natriuretic polypeptide receptor (hNpr1) antagonism - Pilot screen (AID 1347049; calls by dose curve;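 further: agonist-evoked cGMP luminescence read 20 min after hNppA addition; series mostly up to about 58 µM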)
Atrial natriuretic peptide receptor 1 (Homo sapiens), sequence (P16066 whole entry, looked up): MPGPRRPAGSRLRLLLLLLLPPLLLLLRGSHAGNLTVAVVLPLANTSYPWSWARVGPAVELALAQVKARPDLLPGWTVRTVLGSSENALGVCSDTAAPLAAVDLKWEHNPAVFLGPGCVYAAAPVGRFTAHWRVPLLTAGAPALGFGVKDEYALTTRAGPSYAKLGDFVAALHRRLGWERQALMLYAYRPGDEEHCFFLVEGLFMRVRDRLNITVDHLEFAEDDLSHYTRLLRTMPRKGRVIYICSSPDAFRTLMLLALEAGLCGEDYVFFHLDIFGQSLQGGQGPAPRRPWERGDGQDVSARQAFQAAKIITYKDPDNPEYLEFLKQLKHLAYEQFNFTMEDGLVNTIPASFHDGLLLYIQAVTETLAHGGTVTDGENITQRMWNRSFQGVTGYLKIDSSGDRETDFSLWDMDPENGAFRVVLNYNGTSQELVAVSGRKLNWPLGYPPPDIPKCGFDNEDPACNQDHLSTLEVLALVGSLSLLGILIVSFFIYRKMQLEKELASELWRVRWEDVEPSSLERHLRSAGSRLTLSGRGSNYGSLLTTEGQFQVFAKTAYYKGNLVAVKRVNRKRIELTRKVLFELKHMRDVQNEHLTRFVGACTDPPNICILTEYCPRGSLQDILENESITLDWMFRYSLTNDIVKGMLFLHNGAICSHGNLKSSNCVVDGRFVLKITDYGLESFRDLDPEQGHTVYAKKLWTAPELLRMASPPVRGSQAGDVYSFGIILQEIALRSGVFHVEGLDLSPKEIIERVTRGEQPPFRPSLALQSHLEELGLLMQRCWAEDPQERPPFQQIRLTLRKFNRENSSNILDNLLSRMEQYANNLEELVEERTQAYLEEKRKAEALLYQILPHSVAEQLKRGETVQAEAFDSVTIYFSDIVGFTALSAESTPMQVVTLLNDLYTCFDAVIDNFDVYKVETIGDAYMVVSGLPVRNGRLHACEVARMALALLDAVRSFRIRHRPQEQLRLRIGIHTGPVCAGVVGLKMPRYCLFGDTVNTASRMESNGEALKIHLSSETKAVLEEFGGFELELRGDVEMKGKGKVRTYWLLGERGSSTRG
Outline: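 HEK293 cells co-expressing hNpr1 and the GloSensor pGS-40F cGMP luciferase sensor were preloaded with 2% GloSensor reagent for 2 h. Compounds were added for 30 min at room temperature, then cells were stimulated with 0.1 nM hNppA for 20 min before luminescence readout.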

[5] = target: Atrial natriuretic peptide receptor 2 (Homo sapiens) (UniProt P20594); experiment: Natriuretic polypeptide receptor (hNpr2) antagonism - Pilot subtype selectivity assay (AID 1347050; calls by dose curve)
Atrial natriuretic peptide receptor 2 (Homo sapiens), sequence (P20594 whole entry, looked up): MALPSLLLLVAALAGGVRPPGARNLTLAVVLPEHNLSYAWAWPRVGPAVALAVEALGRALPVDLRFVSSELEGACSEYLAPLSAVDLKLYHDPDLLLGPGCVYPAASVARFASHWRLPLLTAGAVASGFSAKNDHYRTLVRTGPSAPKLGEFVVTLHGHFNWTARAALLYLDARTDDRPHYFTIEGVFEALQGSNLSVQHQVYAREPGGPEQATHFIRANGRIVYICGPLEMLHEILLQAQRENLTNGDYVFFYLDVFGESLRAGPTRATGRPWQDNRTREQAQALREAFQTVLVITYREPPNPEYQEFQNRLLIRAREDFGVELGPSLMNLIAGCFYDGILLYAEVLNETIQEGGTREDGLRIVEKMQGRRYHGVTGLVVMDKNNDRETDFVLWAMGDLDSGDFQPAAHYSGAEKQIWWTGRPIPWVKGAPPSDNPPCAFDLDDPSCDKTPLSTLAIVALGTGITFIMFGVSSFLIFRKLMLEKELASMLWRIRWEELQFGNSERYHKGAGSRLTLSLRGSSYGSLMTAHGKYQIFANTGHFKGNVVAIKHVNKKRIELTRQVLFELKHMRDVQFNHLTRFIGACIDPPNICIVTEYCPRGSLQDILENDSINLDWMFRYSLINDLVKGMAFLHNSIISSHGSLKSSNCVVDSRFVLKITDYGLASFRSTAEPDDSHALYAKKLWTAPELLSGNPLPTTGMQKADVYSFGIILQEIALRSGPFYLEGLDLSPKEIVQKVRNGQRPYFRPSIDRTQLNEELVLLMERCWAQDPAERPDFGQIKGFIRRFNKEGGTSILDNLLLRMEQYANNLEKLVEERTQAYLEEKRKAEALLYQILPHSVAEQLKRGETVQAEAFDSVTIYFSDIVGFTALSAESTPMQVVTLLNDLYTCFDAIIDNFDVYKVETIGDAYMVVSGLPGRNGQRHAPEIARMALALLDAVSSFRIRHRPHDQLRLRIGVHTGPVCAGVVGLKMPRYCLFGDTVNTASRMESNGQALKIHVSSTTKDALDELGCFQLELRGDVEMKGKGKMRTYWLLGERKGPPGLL
Outline: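 cGMP-sensor HEK293/hNpr2 cells; 2% GloSensor reagent 2 h RT; compounds 30 min; baseline luminescence read; 1 nM hNppC agonist 20 min RT; final luminescence read by CCD camera. Antagonism = reduced post-agonist signal.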

[6] = NS1 protein of Zika virus - qHTS assay to identify small molecule inhibitors in human HEK 293 cells (AID 1347053); further: series mostly up to about 46 µM; nearly all actives have a fitted effect of over 55% in size
Outline: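 HEK 293 cells pretreated with compound for 1 h, then infected with ZIKV MR766 (MOI 0.5) for 24 h at 37 C. NS1 detected by TR-FRET with two anti-NS1 antibodies; normalized to uninfected (0%) and infected (100%) wells.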

[7] = target: T1, Tyrosine-protein phosphatase non-receptor type substrate 1 (Homo sapiens) + Leukocyte surface antigen CD47 (Homo sapiens) (UniProt P78324+Q08722); experiment: CD47-SIRPalpha protein protein interaction - LANCE assay qHTS validation (AID 1347057; active means well fitted curve in the direction sought with a large enough effect in the signal ratio, with a control signal flat, not every such curve was filed as active; the % refers to the signal ratio; further: series mostly up to about 38 µM)
T1 sequence (P78324 whole entry, looked up): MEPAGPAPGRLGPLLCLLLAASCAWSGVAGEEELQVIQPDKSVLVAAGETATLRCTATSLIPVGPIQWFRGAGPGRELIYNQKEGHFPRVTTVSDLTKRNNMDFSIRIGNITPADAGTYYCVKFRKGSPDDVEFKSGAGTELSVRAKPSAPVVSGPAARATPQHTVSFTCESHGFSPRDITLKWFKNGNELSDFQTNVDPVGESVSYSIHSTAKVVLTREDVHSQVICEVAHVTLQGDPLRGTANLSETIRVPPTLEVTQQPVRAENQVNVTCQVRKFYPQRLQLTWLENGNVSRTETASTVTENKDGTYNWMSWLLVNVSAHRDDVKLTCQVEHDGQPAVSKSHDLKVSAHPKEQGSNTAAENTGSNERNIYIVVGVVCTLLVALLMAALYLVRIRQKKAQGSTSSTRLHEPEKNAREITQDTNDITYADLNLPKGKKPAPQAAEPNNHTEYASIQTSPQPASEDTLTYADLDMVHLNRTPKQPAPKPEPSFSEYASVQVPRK
T1 sequence (Q08722 whole entry, looked up): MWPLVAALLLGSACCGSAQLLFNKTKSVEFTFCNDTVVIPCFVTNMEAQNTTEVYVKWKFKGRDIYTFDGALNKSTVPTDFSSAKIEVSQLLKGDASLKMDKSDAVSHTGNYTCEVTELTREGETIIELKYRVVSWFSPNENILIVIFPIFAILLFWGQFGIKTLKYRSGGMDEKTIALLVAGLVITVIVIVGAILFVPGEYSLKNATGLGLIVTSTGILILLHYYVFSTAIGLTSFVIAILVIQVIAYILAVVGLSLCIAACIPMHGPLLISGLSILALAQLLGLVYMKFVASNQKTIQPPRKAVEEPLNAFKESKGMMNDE
Outline: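 First, His-tagged CD47 and Eu-labelled anti-His antibody met the compound for 30 min; next, site-specifically biotinylated SIRPalpha was added for 30 min; finally streptavidin-APC was added before reading the TR-FRET ratio.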

[8] = target: T1, Tyrosine-protein phosphatase non-receptor type substrate 1 (Homo sapiens) + Leukocyte surface antigen CD47 (Homo sapiens); experiment: CD47-SIRPalpha protein protein interaction - HTRF assay qHTS validation (AID 1347058; active means well fitted curve in the direction sought with a large enough effect in the signal ratio, not every such curve was filed as active; the % refers to the signal ratio; further: series mostly up to about 38 µM)
Outline: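 TR-FRET read (Ch1/Ch2 ratio) of soluble extracellular CD47 and Avi-biotinylated SIRPalpha domains in PBS pH 7.4 with 0.05% IGEPAL; 7-point compound titration. Sequential 30 min room-temperature steps; non-biotinylated SIRPalpha as control inhibitor.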

[9] = target: T1, Tyrosine-protein phosphatase non-receptor type substrate 1 (Homo sapiens) + Leukocyte surface antigen CD47 (Homo sapiens); experiment: CD47-SIRPalpha protein protein interaction - Alpha assay qHTS validation (AID 1347059);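 further: bead proximity luminescence from CD47 binding SIRPalpha after compound preincubation with SIRPalpha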
Outline: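 Soluble extracellular domains: Avi-tag biotinylated SIRPalpha (25 nM) preincubated 30 min RT with compound, then 6His-CD47 (12.5 nM) 30 min; Ni-NTA acceptor and streptavidin donor beads (10 ug/mL) 30 min, AlphaScreen read. PBS pH 7.4, 0.05% IGEPAL.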

[10] = target: Parathyroid hormone/parathyroid hormone-related peptide receptor (Homo sapiens) (UniProt Q03431); experiment: qHTS for PTHR1 Agonists: Optimization Screen against the NCGC LOPAC library (AID 1347079);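 further: GloSensor cAMP luminescence in HEK-293 GP2 cells expressing human PTHR1 with IBMX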
Parathyroid hormone/parathyroid hormone-related peptide receptor (Homo sapiens), sequence (Q03431 whole entry, looked up): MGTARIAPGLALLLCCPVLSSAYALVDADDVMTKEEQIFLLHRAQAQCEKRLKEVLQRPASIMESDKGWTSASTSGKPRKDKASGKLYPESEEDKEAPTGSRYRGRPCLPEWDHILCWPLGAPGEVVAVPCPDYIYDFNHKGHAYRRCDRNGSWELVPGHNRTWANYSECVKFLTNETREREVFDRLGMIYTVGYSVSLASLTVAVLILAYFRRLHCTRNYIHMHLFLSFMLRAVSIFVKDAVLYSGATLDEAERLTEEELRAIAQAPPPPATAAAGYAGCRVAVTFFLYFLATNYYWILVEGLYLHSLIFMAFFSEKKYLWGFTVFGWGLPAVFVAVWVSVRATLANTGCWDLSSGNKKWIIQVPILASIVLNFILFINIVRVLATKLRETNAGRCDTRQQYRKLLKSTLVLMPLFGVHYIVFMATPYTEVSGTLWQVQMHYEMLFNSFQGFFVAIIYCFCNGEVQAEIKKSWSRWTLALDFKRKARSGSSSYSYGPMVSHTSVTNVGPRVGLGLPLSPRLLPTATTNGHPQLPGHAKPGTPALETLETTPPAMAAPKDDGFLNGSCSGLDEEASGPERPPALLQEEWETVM
Outline: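 Compounds were tested across a qHTS titration. PTHR1-expressing GP2 cells report cAMP rises via GloSensor luminescence after 1 hr compound exposure at 37C with IBMX present.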

[11] = qHTS of pediatric cancer cell lines to identify multiple opportunities for drug repurposing: Primary screen for TC32 cells (AID 1347089); further: nearly all actives have a fitted effect of over 60% in size; further: potency means the concentration at half of the fitted maximal effect
Outline: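 A viability screen of TC32 cells was run over 48 h, with primary MIPE doses spanning 0.78 nM–46 µM and NPC doses 0.59 nM–46 µM. ATP luminescence (CellTiter-Glo) served as the read-out.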

[12] = qHTS of pediatric cancer cell lines to identify multiple opportunities for drug repurposing: Primary screen for DAOY cells (AID 1347090); further: series mostly up to about 46 µM; nearly all actives have a fitted effect of over 55% in size
Outline: (§1)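 Eight- or eleven-point concentration series, 48 h treatment at 37 degrees C in growth media; readout CellTiter-Glo luminescence. Potency and efficacy were taken from the concentration-response curves.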

[13] = qHTS of pediatric cancer cell lines to identify multiple opportunities for drug repurposing: Primary screen for SJ-GBM2 cells (AID 1347091)
Outline: as §1

[14] = qHTS of pediatric cancer cell lines to identify multiple opportunities for drug repurposing: Primary screen for A673 cells (AID 1347092); further: nearly all actives have a fitted effect of over 45% in size; further: potency means the concentration at half of the fitted maximal effect
Outline: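 Titration-based qHTS on A673 cells: MIPE compounds spanned 11 points (0.78 nM to 46 µM final), NPC compounds 8 points (0.59 nM to 46 µM final). Viability after 48 h was measured by ATP luminescence.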

[15] = qHTS of pediatric cancer cell lines to identify multiple opportunities for drug repurposing: Primary screen for SK-N-MC cells (AID 1347093); further: potency means the concentration at half of the fitted maximal effect
Outline: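 Metabolically active cells were quantified by ATP-dependent luminescence (CellTiter-Glo, 15 min at room temperature) following 48 h treatment. Cells had been plated at 500-1,000 per well and settled for 5 h beforehand.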

[16] = qHTS of pediatric cancer cell lines to identify multiple opportunities for drug repurposing: Primary screen for BT-37 cells (AID 1347094); further: potency means the concentration at half of the fitted maximal effect
Outline: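 Primary screen of approved and investigational compounds on cells in growth media at 37 degrees C, 5% CO2. MIPE set at 11-point and NPC set at 8-point dilutions; viability scored by ATP-based luminescence at 48 hours.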

[17] = Identifying Small Molecule Inhibitors of Pancreatic Cancer Stem Cells (A2780, Spheroid) (AID 1259357); details: A2780 spheroid viability;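 further: spheroids pre-formed over 14 days in stem cell medium on hydrogel; potency means the concentration at half of the fitted maximal effect; compound exposure lasted 48 h before the ATP luminescence read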
Outline: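 Spheroids grown 14 days in stem cell media on nonadherent hydrogel before screening; cells attached 4 h, then compound exposure 48 h at 37C, 5% CO2. CellTiter-Glo luminescence normalized to DMSO (no inhibition) and no-cell wells (full inhibition).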

[18] = Identifying Small Molecule Inhibitors of Pancreatic Cancer Stem Cells (A278, Adherent) (AID 1259361);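 further: viability read after 48 h compound exposure; nearly all actives have a fitted effect of over 35% in size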
Outline: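 After a 4 h attachment period, compounds were pinned into wells and cultures held 48 h under standard incubator conditions. Viability was then measured as CellTiter-Glo luminescence following 10 min at room temperature.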

[19] = Identifying Small Molecule Inhibitors of Pancreatic Cancer Stem Cells (Panc1, Adherent) (AID 1259362);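 further: compound exposure lasted 48 h before the viability read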
Outline: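 Luminescent ATP readout (CellTiter-Glo) quantifies surviving cells after a 48 h drug incubation. Normalization uses DMSO wells as no inhibition and media-only wells as full inhibition; bortezomib served as positive control.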

[20] = P-glycoprotein substrates identified in KB-3-1 adenocarcinoma cell line, qHTS therapeutic library screen (AID 1346986); details: outcome: dose series up to 44.5 µM; further: nearly all actives have a fitted effect of over 60% in size
Outline: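 KB-3-1 parental cells and P-gp-overexpressing KB-8-5-11 (colchicine omitted during assay) plated at 500 cells/well, dosed in dose-response, incubated 72 h at 37 degree C. CellTiter-Glo luminescence read; KB-8-5-11 also tested with tariquidar.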

CCn1ccnc1CC1COc2ccccc2O1 (centres undefined)
inactive: Potency [1] | Potency [2] | Potency [3] | Potency [4] | Potency [5] | outcome [6] | outcome [7] | outcome [8] | Potency [9] | outcome [10] | Potency [11] | Potency [12] | Potency [13] | Potency [14] | Potency [15] | Potency [16]

C[C@]12CC[C@@H]3c4ccc(O)cc4C[C@@H](CCCCCCCCCS(=O)CCCC(F)(F)C(F)(F)F)[C@H]3[C@@H]1CC[C@@H]2O (some centres undefined)
inactive: Potency [1] | Potency [2] | Potency [3] | Potency [4] | Potency [5] | outcome [6] | outcome [7] | outcome [8] | Potency [9] | outcome [10] | Potency [11] | Potency [12] | Potency [14] | Potency [16]
active: Potency [15] 9.44 µM

CCOC(=O)C1=C(C)NC(C)=C(C(=O)OC)C1c1cccc(Cl)c1Cl (centres undefined)
inactive: Potency [1] | Potency [2] | Potency [3] | Potency [4] | Potency [5] | outcome [6] | outcome [7] | outcome [8] | Potency [9] | outcome [10] | Potency [11] | Potency [12] | Potency [13] | Potency [14] | Potency [16]

CCn1cc(C(=O)O)c(=O)c2cc3c(cc21)OCO3
inactive: Potency [1] | Potency [2] | Potency [3] | Potency [4] | Potency [5] | outcome [6] | outcome [7] | outcome [8] | Potency [9] | outcome [10] | Potency [11] | Potency [12] | Potency [13] | Potency [14] | Potency [15] | Potency [16]

Cc1ccc(S(=O)(=O)NC(=O)NN2CCCCCC2)cc1
inactive: Potency [1] | Potency [2] | Potency [3] | Potency [4] | Potency [5] | outcome [6] | outcome [7] | outcome [8] | Potency [9] | outcome [10] | Potency [11] | Potency [12] | Potency [13] | Potency [14] | Potency [16]

CC(C(=O)O)c1ccc(CC2CCCC2=O)cc1 (centres undefined)
inactive: Potency [1] | Potency [2] | Potency [3] | Potency [4] | Potency [5] | outcome [6] | outcome [7] | outcome [8] | Potency [9] | outcome [10] | Potency [11] | Potency [12] | Potency [13] | Potency [14] | Potency [15] | Potency [16]

Nc1ncn([C@@H]2O[C@H](CO)[C@@H](O)[C@H]2O)c(=O)n1
inactive: Potency [1] | outcome [19] | Potency [3] | Potency [4] | Potency [5] | outcome [8] | Potency [9] | outcome [10]
active: Potency [17] 16.6 µM | IC50 (viability decrease) [18] 2.35 µM | Potency [2] 8.2 µM | Potency [11] 11.8 µM | Potency [14] 6.68 µM | Potency [15] 21.1 µM | Potency [16] 12.3 µM

CC(C)(Oc1ccc(CCNC(=O)c2ccc(Cl)cc2)cc1)C(=O)O
inactive: Potency [1] | Potency [2] | Potency [3] | Potency [4] | Potency [5] | outcome [6] | outcome [7] | outcome [8] | Potency [9] | outcome [10] | Potency [11] | Potency [12] | Potency [13] | Potency [14] | Potency [15] | Potency [16]

CCCN1C[C@H](CSC)C[C@@H]2c3cccc4[nH]cc(c34)C[C@H]21
inactive: Potency [1] | outcome [20] | Potency [2] | Potency [3] | Potency [4] | Potency [5] | outcome [6] | outcome [8] | Potency [9] | outcome [10] | Potency [11] | Potency [12] | Potency [13] | Potency [14] | Potency [15] | Potency [16]

CC(C)NNC(=O)c1ccncc1
inactive: Potency [1] | Potency [2] | Potency [3] | Potency [4] | Potency [5] | outcome [6] | outcome [7] | outcome [8] | Potency [9] | outcome [10] | Potency [11] | Potency [12] | Potency [13] | Potency [14] | Potency [15] | Potency [16]

NC/C=C/C(=O)O
inactive: Potency [1] | Potency [2] | Potency [3] | Potency [4] | Potency [5] | outcome [6] | outcome [7] | outcome [8] | Potency [9] | outcome [10] | Potency [11] | Potency [12] | Potency [13] | Potency [14] | Potency [15] | Potency [16]

C[N+](C)(C)CCOC(=O)CCC(=O)OCC[N+](C)(C)C
inactive: Potency [1] | Potency [2] | Potency [3] | Potency [4] | Potency [5] | outcome [6] | outcome [7] | outcome [8] | Potency [9] | outcome [10] | Potency [12] | Potency [13] | Potency [14] | Potency [15] | Potency [16]

CN/C(=C\[N+](=O)[O-])NCCSCc1ccc(CN(C)C)o1
inactive: Potency [1] | Potency [2] | Potency [3] | Potency [4] | Potency [5] | outcome [6] | outcome [7] | outcome [8] | Potency [9] | outcome [10] | Potency [11] | Potency [12] | Potency [13] | Potency [16]
active: Potency [15] 0.001 µM

FC(F)(F)c1ccccc1-n1ccnc1
inactive: Potency [1] | Potency [2] | Potency [3] | Potency [4] | Potency [5] | outcome [6] | outcome [7] | outcome [8] | Potency [9] | outcome [10] | Potency [11] | Potency [12] | Potency [13] | Potency [14] | Potency [15] | Potency [16]

CCCCNc1ccc(C(=O)OCCN(C)C)cc1
inactive: Potency [1] | Potency [2] | Potency [3] | Potency [4] | Potency [5] | outcome [6] | outcome [7] | outcome [8] | Potency [9] | outcome [10] | Potency [11] | Potency [12] | Potency [13] | Potency [14] | Potency [15] | Potency [16]
